ERAP1 HTS inh: inhibitors of human ERAP1 aminopeptidase; recombinant ERAP1, Leu-AMC fluorescence, 60 min; inhibition, % at 10.7 µM; actives 0.15% (n = 340,000); AID 652197;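 active = mean replicate inhibition of at least 30%, or all replicates individually reaching that 30% level; inactive = mean below 30% and not every replicate reaching it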;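 also: 0% = neutral control wells and 100% = L-leucinethiol positive control wells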
Target sequence (Q9NZ08 whole entry, looked up): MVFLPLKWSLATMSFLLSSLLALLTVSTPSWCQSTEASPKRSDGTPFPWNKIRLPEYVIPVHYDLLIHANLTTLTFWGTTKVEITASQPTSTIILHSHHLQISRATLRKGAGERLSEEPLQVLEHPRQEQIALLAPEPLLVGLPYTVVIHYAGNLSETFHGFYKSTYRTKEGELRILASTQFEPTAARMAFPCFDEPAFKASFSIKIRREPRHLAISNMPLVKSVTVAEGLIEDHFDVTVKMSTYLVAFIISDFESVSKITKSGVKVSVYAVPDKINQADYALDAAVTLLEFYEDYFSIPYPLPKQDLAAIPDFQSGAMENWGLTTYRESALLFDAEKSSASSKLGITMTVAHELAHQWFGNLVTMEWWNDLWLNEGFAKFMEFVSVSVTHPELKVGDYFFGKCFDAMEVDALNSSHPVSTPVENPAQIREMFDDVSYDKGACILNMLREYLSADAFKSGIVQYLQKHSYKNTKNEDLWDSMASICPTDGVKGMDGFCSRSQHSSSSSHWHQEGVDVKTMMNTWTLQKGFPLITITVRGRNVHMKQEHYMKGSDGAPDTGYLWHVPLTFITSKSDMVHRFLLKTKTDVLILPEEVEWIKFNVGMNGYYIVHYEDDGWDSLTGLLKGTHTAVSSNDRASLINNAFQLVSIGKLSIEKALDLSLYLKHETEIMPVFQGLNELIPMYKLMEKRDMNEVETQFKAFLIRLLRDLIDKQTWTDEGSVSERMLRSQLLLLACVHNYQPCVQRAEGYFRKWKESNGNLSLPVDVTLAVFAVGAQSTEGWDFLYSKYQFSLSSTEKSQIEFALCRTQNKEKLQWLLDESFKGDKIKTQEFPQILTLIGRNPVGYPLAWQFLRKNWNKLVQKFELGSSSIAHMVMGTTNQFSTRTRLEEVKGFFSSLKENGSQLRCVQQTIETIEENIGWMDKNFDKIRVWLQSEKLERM
CaV13 FRET inh: Primary screen for inhibitors of IQ motif and Ca2+-dependent inactivation inhibitor domain binding in CACNA1D, Förster resonance energy transfer in living cells, …; HEK cells, CFP/YFP FRET ICDI-IQ, plate reader, 10 min; percent FRET-ratio fall versus neutral wells; inhibition, % at 12.3 µM; actives 0.098% (n = 340,000);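 active = mean replicate inhibition of at least 30% and at least 1% of replicates passing that level; inconclusive = only one of the two criteria is met; inactive = neither criterion is met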;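 also: 0% = median of the neutral control wells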
rRNA inh HTS: inhibitors of bacterial rRNA selective over humanized ribosomes | E. coli WT GFP vs humanized-ribosome RFP mutants, fluorescence, 24 h; hits give low values; DMSO median 0, no signal -100 | AID 720706 | actives 1.6% (n = 350,000) | GFP signal change (wild-type ribosome), % (no concentration beside the values);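 active = significant combined selectivity score with lowered wild-type GFP, culture density cut under 30%, mutant RFP and density less affected; inactive = any of these conditions unmet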
PGC1a acetyl inh: PGC1a acetylation modulation, inhibitor mode | actives 0.17% (n = 350,000) | AID 651687 | inhibition, % at 15.6 µM | U2OS PGC1a acetylation, AlphaScreen anti-acetyl-lysine; with virally co-expressed GCN5 acetyltransferase;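 active = every replicate shows inhibition of at least 40%; inconclusive = mean inhibition at least 40% but some replicate below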;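 also: 0% = neutral control wells and 100% = positive control wells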
DENV2 CPE: protects cells from dengue virus 2 cytopathic effect. DENV2-infected cells, cytopathic effect rescue, plate reader. actives 1.7% (n = 350,000). CPE inhibition, % at 9.99 µM. AID 651640; in the data active = CPE inhibition above about 20%, passing the limit was not always enough; inconclusive = no clear call, values can overlap the other calls; tested in BHK-21 cells;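 also: 0% = median of neutral control wells and 100% = median of positive control wells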
GSIS activator: GLuc luminescence reporter in INS-1E cells, primary screen for activators of glucose-dependent secretion of insulin | INS-1E GLuc reporter insulin secretion, 2-3 h | activation, % at 16.6 µM | actives 0.61% (n = 370,000) | AID 743287;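 active = lowest replicate activation of at least 40%, so every replicate reaches that level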;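 also: 0% = median of neutral control wells and 100% = median of IBMX positive control wells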
The depositor's hits bear a star. This is a sample that favours compounds with a hit; in the whole collection about 3.2% have one here.

Screening COc1ccc(NC(=O)Nc2ccc3c(c2)C(=O)N([C@@H](C)CO)C[C@H](C)[C@@H](CN(C)S(=O)(=O)c2ccccc2)OCCCC[C@H](C)O3)cc1 returned ERAP1 HTS inh 1.5, rRNA inh HTS -1.2, PGC1a acetyl inh -13.8, DENV2 CPE -5.5 and GSIS activator 11.5.
Screening CN(Cc1c(C(=O)N/N=C/c2ccccc2O)nnn1-c1nonc1N)C1CCCCC1 returned ERAP1 HTS inh -7.4, CaV13 FRET inh -5.0, rRNA inh HTS 4.2, PGC1a acetyl inh 1.7, DENV2 CPE 5.1 and GSIS activator 518.3*.
CC(O)c1nc2ccc(Cc3ccc4nc(C(C)O)[nH]c4c3)cc2[nH]1 (stereo not drawn) was read as CaV13 FRET inh -5.4, PGC1a acetyl inh -7.4 and GSIS activator 45.8*.
`CCc1cc(OCCN(C)C)ccc1Cl` gave ERAP1 HTS inh -3.7, CaV13 FRET inh -7.1, rRNA inh HTS 5.8, PGC1a acetyl inh 0.1, DENV2 CPE -1.9 and GSIS activator -2.5.
`O=C(NNC(=O)c1ccccc1O)c1ccc(-c2ccc([N+](=O)[O-])cc2)o1` gave ERAP1 HTS inh 3.0, CaV13 FRET inh -6.2, rRNA inh HTS -24.5*, DENV2 CPE -3.6 and GSIS activator -19.0.
For CCOC(=O)C1=NNC(C(=O)c2ccc(C)cc2)C1c1ccc(C)cc1 (stereo not drawn) the results were CaV13 FRET inh -4.7, PGC1a acetyl inh -1.9 and GSIS activator 10.0.
N#Cc1ccc(CN2CCN(C(=O)CC(NC(=O)c3ccccc3)c3ccccc3)CC2)cc1 (stereo not drawn) was read as ERAP1 HTS inh -7.3, CaV13 FRET inh -4.6, rRNA inh HTS 4.6, DENV2 CPE 62.5* and GSIS activator -11.0.
`Cc1ccc(OCc2ccc(-c3ccccc3)cc2)c([N+](=O)[O-])n1` gave ERAP1 HTS inh -0.3, CaV13 FRET inh -3.3, rRNA inh HTS 2.3, PGC1a acetyl inh -11.7, DENV2 CPE 35.8* and GSIS activator 25.5.
C[N+](C)(C)CCOC(=O)C1(c2ccccc2)CCCC1 was read as CaV13 FRET inh 0.2, PGC1a acetyl inh 12.0 and GSIS activator 4.1.
Screening O=C(C[C@H]1C=C[C@@H](NC(=O)Nc2ccc(C(F)(F)F)cc2)[C@@H](CO)O1)NCc1ccccn1 returned ERAP1 HTS inh -0.9, rRNA inh HTS -3.1, PGC1a acetyl inh 6.4, DENV2 CPE 20.1* and GSIS activator 3.9.
For CCc1c(C(=O)Nc2cc(C(=O)OC)ccc2C)csc1C the results were ERAP1 HTS inh -3.7, CaV13 FRET inh -2.8, rRNA inh HTS 4.6, PGC1a acetyl inh -5.8, DENV2 CPE 87.7* and GSIS activator 2.5.
Screening COc1ccc2nc(C)cc(N/N=C/c3ccc(F)cc3)c2c1 returned ERAP1 HTS inh -0.8, CaV13 FRET inh -6.7, rRNA inh HTS -51.7, PGC1a acetyl inh 93.7*, DENV2 CPE -27.4 and GSIS activator 3.2.
For CC(=O)c1c(C)[nH]c(C(=O)OCC(=O)N2CCc3ccccc3C2)c1C the results were ERAP1 HTS inh 3.0, CaV13 FRET inh -2.1, rRNA inh HTS -22.2*, PGC1a acetyl inh -2.4, DENV2 CPE 5.1 and GSIS activator 4.9.
For Nc1ccc(-c2cnc3ccccc3n2)cc1 the results were ERAP1 HTS inh -1.5, CaV13 FRET inh -67.4, rRNA inh HTS -7.4, PGC1a acetyl inh -0.8 and DENV2 CPE -0.7.
`Cc1ccc(S(=O)(=O)Nc2ccc3c(c2)C(=O)N([C@H](C)CO)C[C@H](C)[C@H](CN(C)S(=O)(=O)c2ccc(Cl)cc2)OCCCC[C@@H](C)O3)cc1` gave rRNA inh HTS 4.3, PGC1a acetyl inh -3.0, DENV2 CPE 65.8* and GSIS activator 14.5.
`COc1cccc(OCCCn2cc(/C=C3/C(=N)N4C=C(C)SC4=NC3=O)c3ccccc32)c1` gave ERAP1 HTS inh -2.7, CaV13 FRET inh -32.2, rRNA inh HTS 18.6, DENV2 CPE 5.6 and GSIS activator 31.5.
O=C(Nc1cc(Cl)ccc1-n1cncn1)c1ccc([N+](=O)[O-])o1 was read as ERAP1 HTS inh 2.2, CaV13 FRET inh -2.7, rRNA inh HTS -21.3*, DENV2 CPE -4.3 and GSIS activator -3.7.
CCN(C[C@@H]1[C@@H](c2ccc(-c3ccccc3)cc2)[C@H](CO)N1C(C)=O)C(C)=O was read as ERAP1 HTS inh -1.1, rRNA inh HTS -1.5, PGC1a acetyl inh 0.8, DENV2 CPE 22.2* and GSIS activator -4.5.
`COC(=O)c1sc(NC(=O)c2cccc([N+](=O)[O-])c2)c(C(N)=O)c1C` gave CaV13 FRET inh -3.5, PGC1a acetyl inh 4.0 and GSIS activator 77.9*.
Screening O=C(C[C@@H]1CC[C@@H](NC(=O)C2CC2)[C@H](CO)O1)Nc1nccs1 returned ERAP1 HTS inh 0.2, rRNA inh HTS 1.9, PGC1a acetyl inh -4.5, DENV2 CPE 2.3 and GSIS activator 17.9.
`CCN1C(=O)C(CC(=O)Nc2ccc(OC)cc2)N(Cc2ccco2)C1=S` (stereo not drawn) gave CaV13 FRET inh -14.2, PGC1a acetyl inh -7.3 and GSIS activator -7.7.
For CNC[C@@H]1Oc2ncc(C#Cc3cccc(F)c3)cc2C(=O)N([C@H](C)CO)C[C@@H]1C the results were ERAP1 HTS inh 0.6, rRNA inh HTS 3.2, DENV2 CPE inconclusive and GSIS activator 18.6.
C[C@H](O)[C@@H]1CN2CCc3c([nH]c4ccc(-c5ccc6c(c5)OCO6)cc34)[C@@H]2C[C@@H]1N(C)C(=O)NC1CCCCC1 was read as ERAP1 HTS inh -3.9, CaV13 FRET inh -3.4, rRNA inh HTS -52.3*, PGC1a acetyl inh -22.8, DENV2 CPE 2.8 and GSIS activator -21.8.
For COc1ccc(S(=O)(=O)N[C@H]2CC[C@H](CC(=O)NCc3ccccc3F)O[C@H]2CO)cc1 the results were ERAP1 HTS inh -1.8, rRNA inh HTS 1.9, PGC1a acetyl inh -13.3, DENV2 CPE 13.8 and GSIS activator 1.4.
